Bioassay records deposited in PubChem BioAssay by several laboratories.
Hits are enriched below; roughly 6.2% of the tested compounds scored in any of these assays.
NTR1 agonist = agonists of human neurotensin receptor NTR1. activation, % at 20 µM. NTR1-U2OS beta-arrestin-GFP spot imaging, agonist mode. P30989. 330,000 compounds, 0.17% hits. AID 493036;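 active = activation at or above 40% of the spot to cytoplasm intensity ratio, with at least 20 cells analyzed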
Target sequence (P30989 whole entry, looked up): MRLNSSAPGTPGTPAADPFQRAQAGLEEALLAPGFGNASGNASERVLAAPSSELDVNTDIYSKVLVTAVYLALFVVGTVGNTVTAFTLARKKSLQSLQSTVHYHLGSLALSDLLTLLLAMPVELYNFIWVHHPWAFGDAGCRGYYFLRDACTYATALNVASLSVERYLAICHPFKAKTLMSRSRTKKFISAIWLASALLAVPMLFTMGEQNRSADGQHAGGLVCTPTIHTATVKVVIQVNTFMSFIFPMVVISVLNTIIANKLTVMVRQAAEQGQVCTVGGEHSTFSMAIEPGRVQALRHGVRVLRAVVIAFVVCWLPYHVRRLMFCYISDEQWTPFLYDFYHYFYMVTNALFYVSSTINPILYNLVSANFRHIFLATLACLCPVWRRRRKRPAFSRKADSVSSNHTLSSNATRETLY
H9c2 protect = protects H9c2 cardiomyocytes from peroxide injury; AID 588492; 360,000 compounds, 0.63% hits; H2O2 injury protection, ATPLite, 2 h; protection from H2O2 cell death, % at 20 µM;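 active = compounds giving at least 50% protection of heart cells from peroxide-induced death in the single-dose screen, raw or plate-pattern-corrected value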
AI-2 QS modul = modulators of Vibrio harveyi AI-2 quorum sensing system. Vibrio harveyi JMH597 AI-2 luminescence/OD600 ratio, 9 h; active compounds read low; strain lacks LuxN and CqsS sensors; 0 = neutral-control median. activity change, % at 7.5 µM. 300,000 compounds, 0.4% hits. AID 2094; in the data active = activity change below about -75%, passing the limit was not always enough;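 also: luminescence divided by OD600 gain over 9 h not by final OD600 alone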
GRIN3A LBD mod = modulates the human NR3A ligand-binding domain; 340,000 compounds, 2.5% hits; NR3A LBD differential scanning fluorimetry, Tm shift; 0% = protein alone, 100% = glycine-bound protein; Tm shift relative to glycine control, % at 25 µM;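 active = melting temperature shift of at least 10% of the positive control shift, at one fixed dose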
SUMO Mot1 rescue = blocks SUMOylation pathway, rescuing yeast Mot1-301 growth. S. cerevisiae Mot1-301 growth rescue, ATP luminescence, 38.5C; percent above DMSO median, 100 means doubled. growth rescue, % at 18.8 µM. 320,000 compounds, 1% hits;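 active = every valid replicate shows activation above 250% relative to neutral control wells; inactive = the rest, any valid replicate at or below 250%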
AHR activator = human AHR activation | activation, % at 5 µM | 320,000 compounds, 2.5% hits | AHR-responsive luciferase reporter cells, luminescence; in the data active = activation above about 47%
AHR act cf = confirmation of human aryl hydrocarbon receptor activators | shares compounds with AHR activator | human cells, AHR-responsive luciferase reporter, luminescence | activation, % at 9 µM | 2,300 compounds, 87% hits | AID 2845; in the data active = activation above about 49%;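 also: HepG2 hepatoma cells carrying a DRE-driven firefly luciferase reporter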
PXR act counter = activates human PXR in AHR activator counter-screen; shares compounds with AHR activator; cell-based PXR reporter, luciferase luminescence; activation, % at 11.6 µM; 2,300 compounds, 88% hits; AID 434939; in the data active = activation above about 11%;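 also: human hepatoma DPX-2 cells expressing full-length human PXR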
Numbers stand for hits; - = inactive; . = no result shown.

SMILES | NTR1 agonist | H9c2 protect | AI-2 QS modul | GRIN3A LBD mod | SUMO Mot1 rescue | AHR activator | AHR act cf | PXR act counter
CSc1ccc(C2Nc3ccccc3-c3cc(C)nn32)cc1 (stereo not given) | - | - | - | - | - | 101.4 | 100.1 | 28.8
c1ccc(-c2nc3nc4ccccc4nc3n2Cc2ccco2)cc1 | - | - | - | - | - | 99 | 71 | 20
O=C(Nc1ccc(S(=O)(=O)N2CCCCC2)cc1)C1CC1 | - | - | - | - | - | - | . | .
CN(C(=O)/C=C/c1ccc2c(c1)OCO2)c1ccccc1 | - | - | - | - | . | 96.7 | 79.4 | 113.5
CCOC(=O)CCCCCN(Cc1ccccc1)S(=O)(=O)c1ccc([N+](=O)[O-])cc1 | - | - | - | - | - | 92 | - | 27
Cc1cc(N)n2ncc(-c3cccc(Br)c3)c2n1 | - | - | . | - | - | 93 | 125 | 34
COc1ccc(NC(=O)c2cc(-c3ccc(F)cc3OC)n[nH]2)c(C)c1 | . | - | . | . | . | . | . | .
Cn1c(=O)n(C)c2cc(NC(=O)c3ccc(F)cc3)ccc21 | - | - | - | - | - | - | . | .
O=C(/C=C\c1ccccc1)Nc1nccs1 | - | - | - | - | - | 111.1 | 72.9 | 20.7
O=S(=O)(Nc1cccc2ccccc12)c1ccccc1 | - | - | - | - | . | - | . | .
COc1ccc(C(=O)NCCc2c[nH]c3ccccc23)cc1OC | - | - | . | - | - | - | . | .
CCOc1ccc(-c2nc(N)nc(C)c2-c2ccc(Cl)cc2)c(O)c1 | - | - | - | - | - | 90 | 79 | 39
C#CCn1c2ccccc2c2nc3ccccc3nc21 | - | - | - | - | - | 88 | 191 | 49
COc1ccccc1-c1nnc(NC(=O)C(C)C)s1 | - | - | - | - | - | 84 | 123 | 16
CC(/C=C/c1ccccc1)=N\Nc1nc(C)cc(C)n1 | - | - | - | - | - | 89.4 | - | 27.6
CCOc1ccccc1N1CC(C(=O)N(CC)CC(=O)Nc2ccc3c(c2)OCCO3)CC1=O (stereo not given) | - | - | - | - | - | - | . | .
C=CCOc1ccc(/C=C/C(=O)OCC(=O)NCc2ccco2)cc1 | - | - | - | - | - | - | . | .
Cc1ccc(Cl)cc1N1CCN(S(=O)(=O)c2cc3c(cc2C)NC(=O)CO3)CC1 | - | - | - | - | - | - | . | .
C/C(=N\NC(=O)c1ccccc1-n1cccc1)C1CC1 | - | - | - | - | - | 98 | - | -
Cc1ccc(C)c(Nc2nc(-c3cccnc3)cs2)c1 | - | - | - | 20 | - | 82 | 90 | 26
O=C(/C=C/c1ccco1)NC(=S)Nc1cccc(-c2nc3ccccc3s2)c1 | - | - | - | - | - | 81.5 | 117.9 | 32.5
Cc1cc(C)nc(Nc2ccccc2Br)n1 | - | - | - | - | - | - | . | .
CCc1ccc(/C=N/NC(=O)c2cc(-c3cccc([N+](=O)[O-])c3)n[nH]2)cc1 | - | - | - | - | - | - | . | .
CC(=O)Nc1sc(N/N=C/c2ccc(N(C)C)cc2)nc1-c1ccc(C)cc1 | . | - | - | - | . | . | . | .
Cc1ccccc1/C=C1\Oc2ccccc2C1=O | - | - | . | - | - | 98.8 | 92.3 | 98.0
SMILES | NTR1 agonist | H9c2 protect | AI-2 QS modul | GRIN3A LBD mod | SUMO Mot1 rescue | AHR activator | AHR act cf | PXR act counter
COCCn1c(SCC(=O)N2CC(C)OC(C)C2)nc2c([nH]c3ccccc32)c1=O (stereo not given) | - | - | - | - | - | - | . | .
O=C(c1ccco1)c1coc2c1cc(O)c1ccccc12 | - | - | - | - | - | 89.5 | 119.6 | 18.2
CCO/C=C1/C(=O)N(CC)c2ccccc21 | - | - | - | - | - | - | . | .
Cc1cccc(NC(=O)c2sc3nc(N)c(C#N)cc3c2N)c1 | . | - | - | - | - | 111 | 61 | 29
c1ccc(-c2nc3c(ccc4ccccc43)[nH]2)nc1 | - | - | - | - | - | 95 | 138 | 11
CCCN(CCC)CCNC(=O)c1cc2c(=O)n(C)c3ccccc3c2n1C | - | - | - | - | 323.0 | 98.0 | 91.0 | 42.1
Cc1cc(=O)oc2cc(OCCc3ccccc3)ccc12 | - | - | - | - | - | 81 | 140 | 21
CCN(CC)c1ccc(/C=C2\NC(=O)NC2=O)cc1 | - | - | - | - | - | 88 | 56 | 11
CCC[C@H]1CN(Cc2ccccc2)C(=O)[C@@H]1CC(=O)NC | . | - | . | . | . | . | . | .
Cc1ccc(NC(C)C(=O)N/N=C/c2c[nH]c3ccccc23)cc1 (stereo not given) | - | - | - | - | - | - | . | .
Cc1ccc(-n2nnnc2-c2cccs2)cc1[N+](=O)[O-] | - | - | - | - | - | - | . | .
CC(=O)Nc1ccc(S(=O)(=O)N2CCN(S(=O)(=O)N3CCC(C)CC3)CC2)cc1 | - | - | - | - | - | - | . | .
Oc1cccc(-c2nc3ccccc3s2)c1 | - | - | - | - | - | 85.8 | 58.3 | 12.0
Fc1ccc(-c2csc(NC(=S)Nc3ccccc3)n2)cc1 | - | - | - | 25 | - | 84 | 79 | 32
CCCCN(C(=O)C1CCN(C(=O)c2ccccc2C)CC1)c1c(N)n(CC(C)C)c(=O)[nH]c1=O | . | - | . | - | . | . | . | .
O=C(Nc1nnc(-c2ccc(Cl)cc2)o1)c1cccc(N2C(=O)CCC2=O)c1 | - | - | - | - | - | - | . | .
Cc1ccc2nc(SCc3nc4c(cnn4-c4ccccc4)c(=O)[nH]3)[nH]c2c1 | - | - | - | - | - | 121 | - | 37
COc1ccc(C(=O)N/C(=C\c2cn(C)c3ccccc23)C(=O)OCC(C)C)cc1 | - | - | - | - | - | 90 | 60 | 137
O=C(NCCCn1ccnc1)c1ccc(-c2cccc(C(F)(F)F)c2)o1 | - | - | . | - | - | - | . | .
O=C(CN1CCCC1)Nc1nnc(-c2cccs2)s1 | - | - | - | - | - | 126 | 125 | 16
C[C@@H]1CN([C@H](C)CO)S(=O)(=O)c2ccc(-c3ccc(C#N)cc3)cc2O[C@H]1CN(C)C(=O)Nc1cc(F)ccc1F | . | - | . | . | . | . | . | .
COc1ccc(-c2csc(Nc3cc(C)ccn3)n2)cc1OC | - | - | - | - | - | - | . | .
COCc1nnc(NS(=O)(=O)c2ccc(OC)cc2)s1 | . | - | . | - | . | . | . | .
CCOC(=O)C1=C(COC(=O)c2cc([N+](=O)[O-])ccc2Cl)NC(=O)NC1C (stereo not given) | . | - | . | . | . | . | . | .
COc1ccc(N2CCN(c3ccc(NC(=O)NN)cc3)CC2)cc1 | - | - | - | - | - | - | . | .
C[n+]1c2n(c3ccccc31)N=C(c1ccccc1)CS2 | - | - | - | - | - | 69.1 | 52.1 | 32.1
O=C(CN1CCCCC1)Nc1nnc(-c2ccccc2)s1 | - | - | - | - | - | 109 | 132 | 27
